# Shown are actives, neighbours in structure and some others; about 9.4% of the full set was active somewhere.
# AMA1 RON2 block = disrupts binding of P. falciparum AMA1 to RON2; AID 720542; actives 0.2% (n = 360,000); Potency, µM (doses to about 58.2 µM), hits mostly inhibitors; AlphaScreen AMA1-biotinylated RON2 peptide binding; further: nearly all actives have a fitted effect of over 45% in size
#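 AMA1 (3D7) with his tag at 25 nM final met compounds first, then biotinylated RON2 peptide at 25 nM; detection used donor plus acceptor beads, 10 µg/mL apiece, read by AlphaScreen after 30 min at room temperature.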
# Pf growth 48h = inhibits P. falciparum growth in the first generation, 48 h; Potency, µM (highest dose often 28.7 µM), usual class: inhibitors; actives 5.9% (n = 310,000); P. falciparum luciferase growth in erythrocytes, 48 h
#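 Luminescence readout; reporter = integrated firefly luciferase in P. falciparum. RBC culture at 2% hematocrit, 0.1% parasitemia final, 37 C/5% CO2; decreased signal taken as growth inhibition.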
# SARS PLpro yeast = SARS-CoV PLP inhibition in yeast; S. cerevisiae expressing SARS-CoV PLpro, growth rescue; Potency, µM (top dose mostly 32.9 µM), usual class: activators; actives 0.19% (n = 330,000); AID 485353; calls by dose curve; further: nearly all actives have a fitted effect of over 55% in size
# Pf growth 96h = P. falciparum growth inhibition at 96 hours; P. falciparum luciferase reporter growth, 96 h; Potency, µM (titrated, usually from 28.7 µM), actives largely listed as inhibitors; actives 6.9% (n = 320,000); AID 504834
#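 P. falciparum expressing integrated firefly luciferase grown in erythrocytes (2% hematocrit, 0.05% parasitemia final) with compounds for 96 hours at 37 C, 5% CO2. Growth inhibition read as loss of luminescence after adding luciferase detection reagent.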
# Hits are given with their value; i = inactive; ? = inconclusive; nt = no result given; [ ] = remark or other dose. Unless noted, the call rests on the fitted dose curve; in most records, active means well fitted curve in the direction sought with a large enough effect; inconclusive means small, poorly fitted or top-dose-only effect, or another doubt; inactive means no such curve, though single readings can be large; an effect the other way counts as inactive or inconclusive.
SMILES,AMA1 RON2 block,Pf growth 48h,SARS PLpro yeast,Pf growth 96h
O=C(NC1CCCC1)C(=O)N(Cc1cccnc1)C(C(=O)NC1CCCC1)c1ccco1 (centres undefined),i,i,i,i
COc1ccc(Cl)cc1NC(=O)C(C)N(C)Cc1cccc(Cl)c1Cl (centres undefined),i,11.7µM,i,6.57µM
COC(=O)c1ccccc1NC(=O)CCCn1nc(C)c2c(C)n(-c3ccccc3)nc2c1=O,i,?,i,14.7µM
CCc1nc(N=C(N)N)nc2ccccc12,nt,3.3µM,i,i
Cc1ccc(NC(=O)C2C3C=CC4(O3)C2C(=O)N(CCCN2CCOCC2)C4C(=O)NC2CCCCC2)cc1Cl (centres undefined),i,i,i,2.1µM
COc1ccc(CNS(=O)(=O)c2ccc(F)c(C(=O)Nc3ccc(OC)cc3)c2)cc1,i,i,i,?
CCOc1ccc(NC(=O)c2cc(C3CC3)nc3c2cnn3C(C)C)cc1OC,i,11.7µM,i,13.1µM
COc1ccc(/C=C(\NC(=O)c2ccc(C)cc2)C(=O)NCC2CCCO2)cc1 (centres undefined),i,i,i,i
CN1CCC(=NNC(=O)C(=O)NCc2ccccc2)CC1,i,i,i,i
CCCCn1c(SCC(=O)NCc2ccco2)nc2ccccc2c1=O,i,nt,i,i
C/C(CCc1oc2ccccc2c1-c1ccc(C)o1)=N/O,i,i,i,i
CC1(C)Cc2cccc(OCC(=O)NCc3ccc(F)cc3)c2O1,i[11.6 µM],i,i,?
CC(C)(C)c1ccc(CSc2nc(N)cc(=O)[nH]2)cc1,i,i,i,i
CCN(CC)C(=O)Cn1c(C)c(/C=C/c2cc[n+](C)cc2)c2ccccc21,i,1.65µM,i,?
COc1ccc(N(CC(=O)NCc2cccnc2)S(=O)(=O)c2ccccc2[N+](=O)[O-])c(OC)c1,i,i,i,i
CCCNC(=O)c1nc2ncc(Br)cn2n1,i,i,i,13µM
CCOC(=O)c1c(NC(=O)/C=C/C(=O)O)sc(C)c1-c1ccc(C(C)(C)C)cc1,i,1.65µM,i,i[5.75 µM]
CCN1CCN(c2ccc([N+](=O)[O-])c(Sc3nc4ccccc4[nH]3)c2)CC1,i,?,i,2.6µM
Cc1ccc(NC(=O)C2CCN(C(=O)OC(C)(C)C)CC2)cc1S(=O)(=O)N1CCCCC1,i,13µM,i,?
Cc1cc(C(C)(C)C)c(O)c(C(C)(C)C)c1,i,i,i,i
COc1ccc(OC)c(-c2cc(C3CCN(c4ncccc4[N+](=O)[O-])CC3)[nH]n2)c1,?,8.28µM,i,9.28µM
Cc1ccc(C(=O)Nc2ccccc2-c2ccccc2)cc1[N+](=O)[O-],i,i,i,i
CC(Oc1ccc(Br)cc1)c1nc2c3ccccc3nc(=S)n2[nH]1 (centres undefined),i,1.47µM,i,?
O=C(c1ccc(F)c(S(=O)(=O)N2CCOCC2)c1)N1CCN(c2ccc(F)cc2)CC1,i,?,i,6.6µM
Cc1ccc(-n2nc3c(=O)n(CCCC(=O)NCc4ccco4)nc(C)c3c2C)cc1,i,11.7µM,i,?
SMILES,AMA1 RON2 block,Pf growth 48h,SARS PLpro yeast,Pf growth 96h
CC(=Nc1ccc(C)c(C)c1)C1=C(O)CCC1=O,i,nt,i,i
Cc1cc2cc3c(cc2nc1SCc1ccc(C(=O)O)cc1)OCCO3,i,i,i,9.3µM
COCCOC(=O)C1=C(C)N(c2ccccc2)C(=O)NC1c1cccc([N+](=O)[O-])c1 (centres undefined),i,?,i,i
Cc1ccccc1NC(=O)CCCn1nc(C)c2c(C)n(-c3ccccc3)nc2c1=O,i,i,i,?
CN1C(C(=O)NCCc2cccs2)CC2Cn3c(nc4ccccc43)C21 (centres undefined),i,i,i,i
CC(=O)c1ccc(N=Nc2ccc(N(C)C)cc2)cc1,?,i,i,i
Cc1cc(=O)[nH]c(NN)n1,i,?,i,9.28µM
Cc1c(Cc2c(C)n(C)n(-c3ccccc3)c2=O)c(=O)n(-c2ccccc2)n1C,i,i,i,i
Cc1cc(C)c(NC(=O)c2ccc(CN3CCc4ccccc4C3)cc2)c(C)c1,i,nt,i,7.38µM
CCOC(=O)Cc1csc(/N=C/c2c(O)n(-c3ccc(C)cc3C)c(=O)c3ccccc23)n1,i,i,i,i
COc1ccc(C(=O)Nc2cc(=O)[nH]c3ncnn23)cc1,i,i,i,i
COc1ccc(C(=O)C(C)N(C(=O)c2ccc(Cl)cc2Cl)N2C(=O)C3C4C=CC(C4)C3C2=O)cc1 (centres undefined),i,7.4µM,i,?
Cc1c(C(=O)NCc2ccccc2)oc2ccc(S(=O)(=O)N3CCC4(CC3)OCCO4)cc12,i,?,i,i
CC(=O)c1cccc(NC(=O)c2ccc(CN3CCc4ccccc4C3)cc2)c1,i,14.7µM,i,?
Cn1ccc2c(N3CCCCC3)cc3c(c21)C1CCC3C1 (centres undefined),16µM,nt,nt,nt
O=C(CNC(=O)c1ccccc1)N/N=C/c1ccc([N+](=O)[O-])o1,i,4.7µM,i,?
Cc1ccc(-c2nn(-c3ccccc3)cc2C=C2SC(=S)N(CCS(=O)(=O)O)C2=O)cc1,31.6µM,nt,nt,nt
COc1ccc(-c2csc(N(CC3CCCO3)C(=O)c3ccco3)n2)cc1 (centres undefined),i,?,i,?
O=C(CNC(=O)c1cccc(F)c1)OCC(=O)N1CCCc2ccccc21,i,i,i,i
CCOC(=O)N1CCC(NS(=O)(=O)c2cc3c(cc2Cl)NC(=O)CO3)CC1,i,?,i,0.21µM
CCN(CC)C(=O)c1cc(C(C)(C)C)c(O)c(C(C)(C)C)c1,i,?,i,10µM
CC(=O)c1ccc(N2Cc3ccccc3/C2=N\C(=O)Nc2ccccc2)cc1,i,i,i,i
CCN(C[C@H]1N[C@@](CC)(C(=O)OC)[C@H]2C(=O)N(C)C(=O)[C@@H]12)S(=O)(=O)c1ccccc1,i,nt,i,nt
COc1ccc(S(=O)(=O)Nc2cc3[nH]c(=O)oc3cc2C)cc1,i,i,i,8.3µM
CCOc1c(Cl)cc(CNc2nnnn2C)cc1OC,i,5.9µM,i,i
O=C(COC(=O)c1cc(-c2ccco2)nc2ccccc12)NCc1ccc2c(c1)OCO2,i,i,i,i
CC1CCC(NC(=O)C2CCN(C(=O)NC3CCCCC3)CC2)CC1 (centres undefined),nt,i,i,nt
COc1ccc(Nc2cc(C)c3cc([N+](=O)[O-])ccc3n2)cc1,i,i[0.00184 µM],i,i
CCCn1c(=O)c(Cc2ccccc2)c(O)c2ccccc21,i,i,i,i
Cc1ccc(S(=O)(=O)Nc2ccc(C(=O)N3CCN(c4ccccc4O)CC3)cc2)cc1[N+](=O)[O-],i,14.7µM,i,i
